Records with an inconclusive call do not appear. Activity calls are given as the source filed them. Unless noted, calls follow the shape of the dose curve; as a rule, active = well fitted curve in the direction sought with a large enough effect in the repeat runs; inconclusive = weak or mixed curves; inactive = no such curve, though single readings can be large; an effect the other way counts as inactive or inconclusive.
Key:
[1] = target: Retinoic acid receptor RXR-alpha (Homo sapiens) (UniProt P19793); test: qHTS assay to identify small molecule agonists of the RXR signaling pathway (AID 1159527; calls by dose curve; also: nearly all actives have a fitted effect of over 35% in size)
Outline: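 GeneBLAzer RXR-alpha-UAS-bla HEK 293T cells in 2% charcoal-stripped FBS medium were exposed to compounds for 16 hr at 37 C in agonist mode. Beta-lactamase reporter read as 460/530 nm FRET ratio after 2 hr substrate loading.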

[2] = qHTS assay to identify small molecule agonists of the RXR signaling pathway - cell viability counter screen (AID 1159529); also: series mostly up to about 77 µM; nearly all actives have a fitted effect of over 50% in size
Outline: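 RXR-alpha-UAS-bla HEK 293T cells in medium with 2% charcoal-stripped FBS were pre-incubated 5 hr, then compound-treated 16 hr at 37 C. Viability was read by CellTiter-Glo luminescence in the same wells as the beta-lactamase assay, with tetraoctyl ammonium bromide as positive control.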

[3] = qHTS assay to identify small molecule antagonists of the retinoid acid receptor (RAR) signaling pathway - cell viability counter screen (AID 1159551); also: nearly all actives have a fitted effect of over 35% in size
Outline: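 Retinol-stimulated (1 uM final) C3RL4 cells, compound 6 h, 37 C; readout CellTiter-Glo luminescence (ATP) after 30 min RT incubation.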

[4] = qHTS assay to identify small molecule antagonists of the retinoic acid receptor (RAR) signaling pathway (AID 1159552; also: nearly all actives have a fitted effect of over 50% in size)
Outline: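 Retinol signaling pathway inhibitors screened in C3RL4 RARE-luciferase reporter cells seeded overnight at 37 C, then compounds added with 1 uM (final) retinol as pathway substrate. After 6 hr at 37 C, luciferase luminescence read after 30 min at room temperature.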

[5] = qHTS assay to identify small molecule agonists of the retinoic acid receptor (RAR) signaling pathway (AID 1159553); also: potency is read from the fitted curve at half-maximal effect
Outline: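 Reporter readout comes from luciferase under RARE control in C3RL4 cells; compound exposure lasts 6 hr at 37 C in 5% CO2, and luminescence is recorded following a 30 min room-temperature incubation with reagent.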

[6] = qHTS assay to identify small molecule antagonists of the estrogen related receptor (ERR) signaling pathway from Tox21 library - cell viability counter screen (AID 1224834); also: nearly all actives have a fitted effect of over 30% in size
Outline: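 After 17.5 h of compound exposure at 37 C, ERR cells are incubated with CellTiter-Fluor for 30 min and fluorescence intensity serves as the viability measure.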

[7] = target: Luciferin 4-monooxygenase (Photinus pyralis) (UniProt P08659); test: qHTS assay to identify small molecule inhibitors of firefly luciferase (AID 1224835); also: nearly all actives have a fitted effect of over 25% in size; also: potency is read from the fitted curve at half-maximal effect
Outline: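 Quantitative HTS format; KM concentrations of both substrates. Purified P. pyralis FLuc activity quantified from luminescence images.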

[8] = qHTS assay to identify small molecule agonists of the constitutive androstane receptor (CAR) signaling pathway - cell viability counter screen (AID 1224836); also: series mostly up to about 92 µM; nearly all actives have a fitted effect of over 45% in size
Outline: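 HepG2 cells stably carrying hCAR and a CYP2B6-2.2kb reporter; 15-concentration compounds plus PK11195 (final 0.75 uM), 23 hr at 37 C/5% CO2. Viability read by CellTiter-Fluor fluorescence.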

[9] = qHTS assay to identify small molecule antagonists of the constitutive androstane receptor (CAR) signaling pathway - cell viability counter screen (AID 1224837); also: series mostly up to about 92 µM; nearly all actives have a fitted effect of over 45% in size
Outline: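 Counter screen run in HepG2-CYP2B6-hCAR cells: 4 hr settle, compound titration (15 concentrations) with 50 nM CITCO, 23 hr at 37 C/5% CO2, CellTiter-Fluor fluorescence.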

[10] = target: Nuclear receptor subfamily 1 group I member 3 (Homo sapiens) (UniProt Q14994); test: qHTS assay to identify small molecule antagonists of the constitutive androstane receptor (CAR) signaling pathway (AID 1224838);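 also: HepG2 cells stably expressing hCAR with CYP2B6 luciferase reporter stimulated by CITCO; nearly all actives have a fitted effect of over 40% in size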
Outline: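 Cell line: HepG2 double-stable for hCAR and CYP2B6-2.2kb reporter. Agonist: CITCO, 50 nM final. Compounds: 15 concentrations, 24 h, 37 C. Detection: ONE-Glo luminescence.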

[11] = target: Nuclear receptor subfamily 1 group I member 3 (Homo sapiens) (UniProt Q14994); test: qHTS assay to identify small molecule agonists of the constitutive androstane receptor (CAR) signaling pathway (AID 1224839);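 also: HepG2 cells stably carrying human CAR and a CYP2B6 luciferase reporter; series mostly up to about 92 µM; nearly all actives have a fitted effect of over 15% in size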
Outline: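 HepG2 cells stably co-transfected with hCAR and a CYP2B6-2.2kb luciferase reporter; compounds at 15 concentrations with 0.75 uM PK11195 present. After 24 hr at 37 C, luciferase read by ONE-Glo luminescence.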

[12] = qHTS assay to identify small molecule antagonists of the estrogen related receptor signaling pathway with the pleiotropic PPARgamma coactivator (PGC) from Tox21 10K library - cell viability counter screen (AID 1224840; active = well fitted cell-killing curve with a large enough effect in the repeat runs, not every such curve was filed as active; also: nearly all actives have a fitted effect of over 40% in size)
Outline: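 Following seeding of 2,000 PGC/ERR cells/well and 6 hours' incubation, test compounds were delivered in DMSO. The plates then sat 17.5 hours at 37 C before a fluorogenic live-cell protease reagent (CellTiter-Fluor) was read after 30 min.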

[13] = qHTS assay to identify small molecule antagonists of the estrogen related receptor signaling pathway with the pleiotropic PPARgamma coactivator (PGC) from Tox21 10K library (AID 1224841; call rule not given here; also: series mostly up to about 92 µM; actives are mostly falling curves and most rising ones were filed inactive; nearly all actives have a fitted effect of over 50% in size)
Outline: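 qHTS antagonist format: PGC/ERR cells, 2k/well, compound in DMSO by pin transfer after 6 h attachment, 18 h treatment at 37 C, One-Glo luminescence read at 30 min.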

[14] = qHTS assay to identify small molecule agonists of the estrogen related receptor signaling pathway with the pleiotropic PPARgamma coactivator (PGC) from Tox21 10K library (AID 1224842); also: nearly all actives have a fitted effect of over 15% in size; also: potency is read from the fitted curve at half-maximal effect
Outline: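 PGC/ERR reporter cells (NTP line) were seeded 2,000 per well, rested 6 h at 37 C/5% CO2, then pin-dosed with compounds in DMSO for 18 h at 37 C; luciferase read by One-Glo luminescence after 30 min at room temperature.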

[15] = qHTS assay to identify small molecule antagonists of the estrogen related receptor (ERR) signaling pathway - cell viability counter screen (AID 1224818); also: series mostly up to about 46 µM
Outline: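 After a 6 h pre-incubation, ERR cells were dosed by pin tool with compounds, positive/negative controls or DMSO alone. Following 17.5 h at 37 C and 30 min with CellTiter-Fluor, fluorescence was recorded.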

[16] = qHTS assay to identify small molecule antagonists of the estrogen related receptor signaling pathway with the pleiotropic PPARgamma coactivator (PGC) cell viability counter screen (AID 1224822; also: series mostly up to about 46 µM)
Outline: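 PGC/ERR cells were plated at 2,000 per well and allowed 6 h to settle before compound addition. Following 17.5 h at 37 C, CellTiter-Fluor reagent was added and fluorescence was read 30 min later.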

Measured: Potency

Nuclear receptor subfamily 1 group I member 3 (Homo sapiens), sequence (Q14994 whole entry, looked up): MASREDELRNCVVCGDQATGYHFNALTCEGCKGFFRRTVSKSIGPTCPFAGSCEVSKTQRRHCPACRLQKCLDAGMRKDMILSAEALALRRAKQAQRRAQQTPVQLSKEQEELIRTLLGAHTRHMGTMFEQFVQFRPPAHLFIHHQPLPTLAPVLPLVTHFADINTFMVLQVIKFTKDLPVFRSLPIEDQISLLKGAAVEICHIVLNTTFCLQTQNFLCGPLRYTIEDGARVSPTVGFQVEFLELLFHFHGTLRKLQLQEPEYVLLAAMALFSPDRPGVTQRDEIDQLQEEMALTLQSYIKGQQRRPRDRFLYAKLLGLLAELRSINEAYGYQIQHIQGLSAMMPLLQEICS
Luciferin 4-monooxygenase (Photinus pyralis), sequence (P08659 whole entry, looked up): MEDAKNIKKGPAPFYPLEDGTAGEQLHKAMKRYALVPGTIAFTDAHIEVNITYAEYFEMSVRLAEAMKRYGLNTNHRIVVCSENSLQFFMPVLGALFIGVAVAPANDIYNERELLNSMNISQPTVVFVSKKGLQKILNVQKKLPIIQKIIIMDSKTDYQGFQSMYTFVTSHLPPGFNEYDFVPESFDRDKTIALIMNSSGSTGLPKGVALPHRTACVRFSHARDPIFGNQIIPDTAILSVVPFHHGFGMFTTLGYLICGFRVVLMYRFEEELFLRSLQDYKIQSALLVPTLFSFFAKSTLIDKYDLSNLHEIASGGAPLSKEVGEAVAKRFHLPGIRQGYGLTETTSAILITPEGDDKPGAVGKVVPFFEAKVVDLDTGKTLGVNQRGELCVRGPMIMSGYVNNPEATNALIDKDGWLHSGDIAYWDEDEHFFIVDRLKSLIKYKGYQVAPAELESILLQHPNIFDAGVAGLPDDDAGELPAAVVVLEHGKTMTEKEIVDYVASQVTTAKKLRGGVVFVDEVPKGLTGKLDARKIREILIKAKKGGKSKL
Retinoic acid receptor RXR-alpha (Homo sapiens), sequence (P19793 whole entry, looked up): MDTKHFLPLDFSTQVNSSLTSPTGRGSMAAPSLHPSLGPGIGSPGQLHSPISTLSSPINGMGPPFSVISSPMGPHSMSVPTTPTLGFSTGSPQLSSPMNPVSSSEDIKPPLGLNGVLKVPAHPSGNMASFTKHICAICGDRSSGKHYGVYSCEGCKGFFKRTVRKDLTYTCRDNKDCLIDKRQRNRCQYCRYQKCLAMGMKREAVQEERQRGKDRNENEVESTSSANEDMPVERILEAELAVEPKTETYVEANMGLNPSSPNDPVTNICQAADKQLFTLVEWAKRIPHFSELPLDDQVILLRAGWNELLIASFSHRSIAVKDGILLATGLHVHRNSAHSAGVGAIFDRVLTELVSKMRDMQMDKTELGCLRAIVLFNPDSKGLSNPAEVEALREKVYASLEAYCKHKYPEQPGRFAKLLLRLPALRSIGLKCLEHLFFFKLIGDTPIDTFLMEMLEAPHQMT

O=C1[C@@H]2[C@H]3CC[C@H](C3)[C@@H]2C(=O)N1CCCCN1CCN(c2ncccn2)CC1
not listed: [13] | [14] | [15] | [16]
inactive: all other assays above

COc1ccc(C2C(=O)c3ccccc3C2=O)cc1
active: [7] 3.09 µM | [14] 10.6 µM
not listed: [11] | [15] | [16]
inactive: all other assays above

CC(C)N(C)C
not listed: [13] | [14] | [15] | [16]
inactive: all other assays above

CC1CCCC(=O)C1=O (centres undefined)
not listed: [13] | [14] | [15] | [16]
inactive: all other assays above

CCCCCCC(O)CCCCCCCCCCC(=O)OC (centres undefined)
not listed: [13] | [14] | [15] | [16]
inactive: all other assays above

CSSc1ccoc1C
active: [5] 43.1 nM
not listed: [13] | [14] | [15] | [16]
inactive: all other assays above

Cc1ccccc1S(N)(=O)=O
not listed: [13] | [14] | [15] | [16]
inactive: all other assays above

COC1CCC=CO1 (centres undefined)
not listed: [15] | [16]
inactive: all other assays above

Cc1ccc(NC(=O)N(C)C)cc1NC(=O)N(C)C
not listed: [13] | [14] | [15] | [16]
inactive: all other assays above

Cc1ccc(N(CC2=NCCN2)c2cccc(O)c2)cc1
not listed: [6] | [13] | [14]
inactive: all other assays above

— PubChem BioAssay (Tox21)
